{"source": "PubChem BioAssay (NCATS)", "key": {"[1]": {"test": "Primary qHTS for Huh7 cytotoxicity: counterscreen for inhibitors of MERS-S pseudotyped particle cell entry (AID 1479147)", "conditions": "outcome: at 57.1 µM (top of the series) unless noted"}, "[2]": {"test": "Primary qHTS for Vero E6 cytotoxicity: counterscreen for inhibitors of SARS-S pseudo-typed particle cell entry (AID 1479150)", "conditions": "outcome: at 57.1 µM (top of the series) unless noted"}, "[3]": {"biological_target": "Bile acid receptor (Homo sapiens) (UniProt Q96RI1)", "sequence (Q96RI1 whole entry, looked up)": "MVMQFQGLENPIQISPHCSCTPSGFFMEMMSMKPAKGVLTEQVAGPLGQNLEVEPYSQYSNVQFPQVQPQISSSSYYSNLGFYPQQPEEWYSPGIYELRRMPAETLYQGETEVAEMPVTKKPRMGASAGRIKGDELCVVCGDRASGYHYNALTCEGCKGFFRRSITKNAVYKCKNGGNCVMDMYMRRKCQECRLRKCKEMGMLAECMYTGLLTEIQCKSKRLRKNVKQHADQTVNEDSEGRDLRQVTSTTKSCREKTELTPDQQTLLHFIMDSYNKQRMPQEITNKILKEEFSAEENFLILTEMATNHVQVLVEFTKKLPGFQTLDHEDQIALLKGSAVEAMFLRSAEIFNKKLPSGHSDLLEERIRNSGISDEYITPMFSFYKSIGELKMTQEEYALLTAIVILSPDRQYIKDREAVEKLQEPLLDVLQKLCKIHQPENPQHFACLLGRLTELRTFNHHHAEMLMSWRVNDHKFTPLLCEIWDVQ", "test": "qHTS assay for small molecule agonists of farnesoid X receptor signaling (AID 588527)", "conditions": "HEK293T FXR-UAS-bla, beta-lactamase ratio, 16 h; stronger effect = higher value", "how_it_was_run": "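FXR-UAS-bla HEK293T cells (10% dialyzed FBS) preincubated 5-7 h at 37 C, then compounds at up to 92 uM for 16 h at 37 C. CCF4 beta-lactamase read-out after 2 h RT. Normalized to chenodeoxycholic acid (100 uM) and DMSO; Hill fit gave EC50 and efficacy.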"}, "[4]": {"biological_target": "Peroxisome proliferator-activated receptor delta (Homo sapiens) (UniProt Q03181)", "sequence (Q03181 whole entry, looked up)": "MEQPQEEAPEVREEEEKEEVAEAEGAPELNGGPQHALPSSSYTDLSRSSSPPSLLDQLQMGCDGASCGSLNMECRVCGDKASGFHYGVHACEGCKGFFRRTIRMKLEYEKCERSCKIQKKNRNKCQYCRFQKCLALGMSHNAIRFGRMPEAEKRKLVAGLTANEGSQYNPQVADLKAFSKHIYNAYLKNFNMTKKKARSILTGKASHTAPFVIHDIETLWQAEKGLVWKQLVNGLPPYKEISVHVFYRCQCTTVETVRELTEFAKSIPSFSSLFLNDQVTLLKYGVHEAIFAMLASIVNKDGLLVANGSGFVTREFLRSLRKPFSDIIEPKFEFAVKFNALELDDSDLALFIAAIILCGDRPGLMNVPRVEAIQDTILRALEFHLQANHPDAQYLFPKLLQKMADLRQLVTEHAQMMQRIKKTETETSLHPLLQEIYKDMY", "test": "qHTS assay for small molecule agonists of peroxisome proliferator-activated receptor delta signaling (AID 588534)", "how_it_was_run": "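EC50 and efficacy values derive from Hill fits of a concentration series in a beta-lactamase reporter cell assay. Exposure is 18 hrs at 37 C, with CCF4 fluorescence as the readout.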"}, "[5]": {"test": "Primary qHTS for inhibitors of MERS-S pseudo-typed particle cell entry (AID 1479149); note: nearly all actives have a fitted effect of over 60% in size", "conditions": "outcome: at 57.1 µM (top of the series) unless noted"}, "[6]": {"test": "Cytotoxicity counterscreen for inhibitors of SARS-CoV-2 cell entry (AID 1645845); note: nearly all actives have a fitted effect of over 50% in size", "conditions": "outcome: at 57.1 µM (top of the series) unless noted", "how_it_was_run": "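After a 15 min room-temperature ATPLite 1step step, luminescence reflected ATP remaining in HEK293-ACE2 cells exposed to compound for 1 h plus 48 h at 37 C, with percent activity set by cell and no-cell controls.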"}, "[7]": {"test": "Primary qHTS to identify inhibitors of SARS-CoV-2 cell entry (AID 1645846); note: nearly all actives have a fitted effect of over 45% in size", "conditions": "SARS-CoV-2 pseudovirus cell entry assay, luminescence; activity change, negative = inhibition: at 57.1 µM (top of the series) unless noted", "how_it_was_run": "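Entry measured by luciferase signal 48 h after adding SARS-CoV-2-S pseudotyped MLV particles to HEK293-ACE2 cells preincubated 1 h with compounds. Normalisation: bald particles and spike particles.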"}, "[8]": {"test": "qHTS Assay for Identifying Gametocytocidal Compounds (AID 743244; active = well fitted curve in the direction sought with a large enough effect; an effect the other way counts as inactive or inconclusive; note: potency is the fitted concentration of half-maximal effect)", "conditions": "P. falciparum 3D7 stage III-V gametocytes, alamarBlue, 72 h", "how_it_was_run": "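Using 20,000 stage III–V 3D7 gametocytes per well, compounds were incubated 72 h under 37 °C/5% CO2. Viability was then assessed by 24 h alamarBlue reduction, measured fluorometrically at 525/598 nm.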"}, "[9]": {"test": "Confirmatory qHTS for VERO E6 Cytotoxicity Assay: Counterscreen for SARS-CoV-2 CPE Assay (AID 1508605); note: nearly all actives have a fitted effect of over 60% in size"}, "[10]": {"test": "Confirmatory qHTS to identify inhibitors of SARS-CoV-2 cell entry (AID 1645844); note: potency is the fitted concentration of half-maximal effect; nearly all actives have a fitted effect of over 45% in size", "how_it_was_run": "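Using stable human ACE2 Expi293F cells, compounds preincubated 1 hr before spike pseudoparticle infection; luciferase signal after 48 hr at 37C, 5% CO2, normalised to spike PP and no-fusion-protein PP wells.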"}, "[11]": {"biological_target": "Glutathione peroxidase 1 (Homo sapiens) (UniProt P07203)", "sequence (P07203 whole entry, looked up)": "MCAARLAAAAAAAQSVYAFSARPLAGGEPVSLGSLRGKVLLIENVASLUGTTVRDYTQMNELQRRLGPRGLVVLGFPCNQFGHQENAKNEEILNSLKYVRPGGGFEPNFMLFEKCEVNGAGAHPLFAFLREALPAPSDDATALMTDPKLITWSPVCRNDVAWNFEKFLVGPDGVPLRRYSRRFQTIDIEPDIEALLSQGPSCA", "test": "Primary qHTS Assay for Inhibitors of Recombinant Selenoprotein Glutathione Peroxidase 1 (GPX1) (AID 1845191; active = well fitted curve in the direction sought with a large enough effect; an effect the other way counts as inactive or inconclusive; note: nearly all actives have a fitted effect of over 65% in size)", "how_it_was_run": "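GPX1 10 nM, GR 100 nM, GSH 1 mM, NADPH 0.5 mM, CHP 0.5 mM (final). 30-min cpd preincubation, RT. Ex340/Em450 read t=0, t=15 min.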"}, "[12]": {"biological_target": "Phospholipid hydroperoxide glutathione peroxidase GPX4 (Homo sapiens) (UniProt P36969)", "sequence (P36969 whole entry, looked up)": "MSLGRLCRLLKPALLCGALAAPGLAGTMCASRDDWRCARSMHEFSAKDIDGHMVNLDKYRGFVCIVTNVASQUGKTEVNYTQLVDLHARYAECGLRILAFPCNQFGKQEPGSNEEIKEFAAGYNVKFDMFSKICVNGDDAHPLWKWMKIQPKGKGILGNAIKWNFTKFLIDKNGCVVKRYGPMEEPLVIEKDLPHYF", "test": "Primary qHTS Assay for Inhibitors of Recombinant Selenoprotein Glutathione Peroxidase 4 (GPX4) (AID 1845192; active = well fitted curve in the direction sought with a large enough effect; an effect the other way counts as inactive or inconclusive; note: nearly all actives have a fitted effect of over 65% in size)", "how_it_was_run": "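qHTS, GR-coupled: GPX4 200 nM + cpd 30 min RT → GSH 1 mM, NADPH 0.5 mM, GR 100 nM → CHP 0.5 mM start; fluor 340/450 at t0 and t15 min; no-enzyme wells as control.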"}}, "note": "Results filed as inconclusive are left out. A call without a number means that no potency is given here. Activity calls are given as the source filed them. Unless noted, calls come from the whole dose curve.", "data": [{"smiles": "N=C(N)c1ccc(OCCCOc2ccc(C(=N)N)cc2Br)c(Br)c1", "values": [{"measurement": "Potency", "setting": "[1]", "result": "inactive"}, {"measurement": "Potency", "setting": "[2]", "result": "inactive"}]}, {"smiles": "O=S(=O)(O)c1ccccc1", "values": [{"measurement": "activation", "setting": "[3]", "result": "0.473% (inactive)"}, {"measurement": "outcome", "setting": "[4]", "result": "inactive"}, {"measurement": "Potency", "setting": "[1]", "result": "inactive"}, {"measurement": "Potency", "setting": "[5]", "result": "inactive"}, {"measurement": "Potency", "setting": "[2]", "result": "inactive"}, {"measurement": "Potency", "setting": "[6]", "result": "inactive"}, {"measurement": "activity change, negative = inhibition", "setting": "[7]", "result": -15.3, "unit": "%"}]}, {"smiles": "C#C[C@]1(O)CC[C@H]2[C@@H]3CCC4=CC(=O)CC[C@@H]4[C@H]3C(=C)C[C@@]21CC", "values": [{"measurement": "Potency", "setting": "[8]", "result": "7.43 µM (active)"}, {"measurement": "Potency", "setting": "[1]", "result": "inactive"}, {"measurement": "Potency", "setting": "[5]", "result": "inactive"}, {"measurement": "Potency", "setting": "[2]", "result": "inactive"}]}, {"smiles": "CC(CN1c2ccccc2Sc2ccc(S(=O)(=O)N(C)C)cc21)N(C)C", "note": "(stereo not given)", "values": [{"measurement": "Potency", "setting": "[1]", "result": "inactive"}, {"measurement": "Potency", "setting": "[2]", "result": "inactive"}, {"measurement": "Potency", "setting": "[9]", "result": "inactive"}, {"measurement": "Potency", "setting": "[10]", "result": "39.3 µM (active)"}]}, {"smiles": "CCN1C[C@@]2(COC)C3[C@@H](OC)C4[C@@H]1[C@@]3(C1C[C@]3(O)[C@H](OC(=O)c5ccccc5)C1[C@]4(OC(C)=O)[C@@H](O)[C@@H]3OC)[C@@H](OC)C[C@H]2O", "note": "(stereo not given in full)", "values": [{"measurement": "Potency", "setting": "[1]", "result": "inactive"}, {"measurement": "Potency", "setting": "[5]", "result": "inactive"}, {"measurement": "Potency", "setting": "[2]", "result": "inactive"}, {"measurement": "Potency", "setting": "[11]", "result": "inactive"}, {"measurement": "Potency", "setting": "[12]", "result": "inactive"}]}, {"smiles": "C=C1/C(=C/C=C2\\CCC[C@]3(C)[C@@H]([C@H](C)CC[C@@H](O)C(C)C)CC[C@@H]23)C[C@@H](O)C[C@@H]1O", "values": [{"measurement": "Potency", "setting": "[1]", "result": "inactive"}, {"measurement": "Potency", "setting": "[2]", "result": "inactive"}]}, {"smiles": "CN1CCc2c(c3ccccc3n2Cc2ccccc2)C1", "values": [{"measurement": "Potency", "setting": "[1]", "result": "inactive"}, {"measurement": "Potency", "setting": "[2]", "result": "inactive"}]}, {"smiles": "CCOC(=O)c1c[nH]c2cc(OCC(C)C)c(OCC(C)C)cc2c1=O", "values": [{"measurement": "Potency", "setting": "[1]", "result": "inactive"}, {"measurement": "Potency", "setting": "[5]", "result": "inactive"}, {"measurement": "Potency", "setting": "[6]", "result": "inactive"}, {"measurement": "activity change, negative = inhibition", "setting": "[7]", "result": -18.7, "unit": "%"}]}]}
